Reference: PubChem BioAssay (NCATS)
Values joined by “and” are separate entries in the source; they are usually repeats but may differ in a detail not shown here. Identical values can stand only once. Results filed as inconclusive are left out. Active and inactive are the calls of the source. Calls come from the whole dose curve; as a rule, active = well fitted curve in the direction sought with a large enough effect; inconclusive = small, poorly fitted or top-dose-only effect, or another doubt; inactive = no such curve, though single readings can be large; an effect the other way counts as inactive or inconclusive.

Experiments:
[1] = target: Cytochrome P450 3A7 (Homo sapiens) (UniProt P24462); experiment: Cytochrome P450 family 3 subfamily A member 7 (CYP3A7) small molecule antagonists: luciferase biochemical qHTS assay (AID 1963596); conditions: P450-Glo CYP3A7 enzyme luminescence, 1 h; series mostly up to 57.4 µM; note: nearly all actives have a fitted effect of over 40% in size
Sequence of Cytochrome P450 3A7 (Homo sapiens) (P24462 whole entry, looked up): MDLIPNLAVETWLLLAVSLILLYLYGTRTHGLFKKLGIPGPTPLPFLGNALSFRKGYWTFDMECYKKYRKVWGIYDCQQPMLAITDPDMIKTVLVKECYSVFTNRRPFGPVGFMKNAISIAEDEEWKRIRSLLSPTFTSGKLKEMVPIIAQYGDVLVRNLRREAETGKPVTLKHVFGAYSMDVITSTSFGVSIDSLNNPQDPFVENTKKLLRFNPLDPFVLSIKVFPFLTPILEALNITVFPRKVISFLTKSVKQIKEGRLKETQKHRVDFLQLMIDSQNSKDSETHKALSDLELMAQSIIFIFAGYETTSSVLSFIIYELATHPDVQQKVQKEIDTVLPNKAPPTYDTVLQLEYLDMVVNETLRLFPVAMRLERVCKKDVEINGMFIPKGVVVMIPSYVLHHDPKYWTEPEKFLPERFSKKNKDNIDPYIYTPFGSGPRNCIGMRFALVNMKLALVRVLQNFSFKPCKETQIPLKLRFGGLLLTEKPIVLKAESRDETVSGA
Outline: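 Enzyme-substrate mix + cpd (DMSO), 10 min RT; + NADPH regen system, 1 h RT; + luciferin detection reagent, 20 min RT; luminescence read. Proluciferin substrate, P450-Glo format, 1536-well qHTS.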

[2] = Viability qHTS for spleen associated tyrosine kinase inhibitor (SYKi) naive MV4-11 cells (AID 1963823); conditions: MV4-11 AML viability, CellTiter-Glo luminescence, 72 h; series mostly up to 45 µM; note: nearly all actives have a fitted effect of over 40% in size
Outline: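 Compounds were dispensed acoustically onto plates, MV4-11 cells (SYKi-naive) added at 500 per well, and plates incubated 72 hr at 37 C. CellTiter-Glo was added and luminescence measured after 10 min.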

[3] = Viability qHTS for spleen associated tyrosine kinase inhibitor (SYKi) drug resistant MV4-11 cells (AID 1963824); conditions: SYKi-resistant MV4-11 viability, CellTiter-Glo, 72 h; series mostly up to 45 µM; note: nearly all actives have a fitted effect of over 35% in size
Outline: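 SYK inhibitor-resistant MV4-11 AML cells, 500 per well, added to predispensed compounds and incubated 72 hr at 37 C, 5% CO2. Viability measured by CellTiter-Glo luminescence after 10 min at room temperature.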

[4] = Quantitative highthroughput screen to assess conditional lethalithy of NOMO1 cells grown in RPMI1640 with untreated serum (RPMI+s) (AID 1963876); conditions: NOMO1 AML cells in RPMI+serum, CellTiter-Glo viability, 48 h; series mostly up to 45.8 µM; note: nearly all actives have a fitted effect of over 35% in size;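 for Viability: 100% = DMSO wells and 0% = empty wells without cells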
Outline: (§1)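 Each medium arm—HPLM with 10% dialyzed FBS, or RPMI1640 with 5 mM glucose and 10% untreated or dialyzed FBS—was screened against an 11-point, 3-fold compound titration for 48 h at 37 °C, with CellTiter-Glo luminescence as endpoint.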

[5] = Quantitative highthroughput screen to assess conditional lethalithy of NOMO1 cells grown in Human Plasma-Like Medium with dialyzed fetal bovine serum (HPLM+ds) (AID 1963878); conditions: NOMO1 AML cells in HPLM+ds, CellTiter-Glo viability, 48 h; series mostly up to 45.8 µM; note: nearly all actives have a fitted effect of over 35% in size;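 for Viability: 100% = DMSO wells and 0% = empty wells on each plate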
Outline: as §1

[6] = Quantitative highthroughput screen to assess conditional lethalithy of P12 Ichikawa cells grown in Human Plasma-Like Medium with dialyzed fetal bovine serum (HPLM+ds) (AID 1963879); conditions: ATP luminescence, 48 h; Potency: viability; series mostly up to 45.8 µM; note: nearly all actives have a fitted effect of over 35% in size
Outline: as §1

[7] = Quantitative highthroughput screen to assess conditional lethalithy of P12 Ichikawa cells grown in RPMI1640 with dialyzed fetal bovine serum (RPMI+ds) (AID 1963880); conditions: ATP luminescence, 48 h; Potency: P12-Ichikawa viability; series mostly up to 45.8 µM; note: nearly all actives have a fitted effect of over 35% in size;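 for Viability: 100% = DMSO wells and 0% = empty wells on each plate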
Outline: as §1

[8] = Quantitative highthroughput screen to assess conditional lethalithy of P12 Ichikawa cells grown in RPMI1640 with untreated serum (RPMI+s) (AID 1963881); conditions: ATP luminescence, 48 h; Potency: viability; series mostly up to 45.8 µM; note: nearly all actives have a fitted effect of over 35% in size;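 for Viability: 100% = DMSO wells and 0% = empty wells without cells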
Outline: as §1

[9] = Quantitative highthroughput screen to assess conditional lethalithy of SEM cells grown in Human Plasma-Like Medium with dialyzed fetal bovine serum (HPLM+ds) (AID 1963882); conditions: SEM B-ALL cells in HPLM+ds, CellTiter-Glo viability, 48 h; series mostly up to 45.8 µM; note: nearly all actives have a fitted effect of over 35% in size
Outline: as §1

[10] = Quantitative highthroughput screen to assess conditional lethalithy of SEM cells grown in RPMI1640 with unreated serum (RPMI+s) (AID 1963883); conditions: SEM B-ALL cells, CellTiter-Glo viability, 48 h; series mostly up to 45.8 µM; note: nearly all actives have a fitted effect of over 35% in size;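 for Viability: 100% = DMSO wells and 0% = empty wells without cells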
Outline: as §1

[11] = Cellular viability qHTS for adrenocortical cancer (ACC) cell line SW-13 (AID 1963989); conditions: SW-13 ACC cells viability, CellTiter-Glo, 48 h; activity (max response): stronger effect = lower value; note: nearly all actives have a fitted effect of over 65% in size;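 for activity (max response): cells grown in serum-free medium with ITS supplement; % is set by controls: 0 for no effect and ±100 for the full control effect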
Outline: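 Here, serum-free SW-13 cultures were dosed up to 46 uM. Following 48 h, ATP-dependent luminescence (CellTiter-Glo) reported viable cells, and logistic modeling produced IC50 values.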

[12] = Cellular viability qHTS for adrenocortical cancer (ACC) cell line NCI-H295R (AID 1963990); conditions: CellTiter-Glo ATP luminescence, 48 h; series mostly up to 46.1 µM; note: nearly all actives have a fitted effect of over 60% in size
Outline: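 Viability of NCI-H295R after 48 h of treatment (final up to 46 uM) measured through cellular ATP luminescence.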

[13] = Quantitative highthroughput screen to assess conditional lethalithy of NOMO1 cells grown in RPMI1640 with dialyzed fetal bovine serum (RPMI+ds) (AID 1963877); conditions: NOMO1 in RPMI+dialyzed FBS viability, ATP luminescence, 48 h; series mostly up to 45.8 µM; note: nearly all actives have a fitted effect of over 30% in size;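 for Viability: 100% = DMSO control wells and 0% = empty wells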
Outline: as §1

[14] = Quantitative highthroughput screen to assess conditional lethalithy of SEM cells grown in RPMI1640 with dialyzed fetal bovine serum (RPMI+ds) (AID 1963884); conditions: SEM B-ALL cells, RPMI+dialyzed FBS, CellTiter-Glo viability, 48 h; series mostly up to 45.8 µM; note: nearly all actives have a fitted effect of over 35% in size;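 for Viability: 100% = DMSO control wells and 0% = empty wells without cells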
Outline: as §1
Potency is the fitted concentration of half-maximal effect.

COc1nc(C)nc(Cl)c1NC1=NCCN1
inactive: Potency [1] | Potency [2] | Potency [3] | Potency [4] | Potency [5] | Potency [6] | Potency [7] | Potency [8] | Potency [9] | Potency [10] | activity (max response) [11] -1.64% | Potency [12]

Fc1cc(-c2cccc3ncc(-c4cnn(C5CCNCC5)c4)nc23)cc(F)c1CN1CCOCC1
inactive: Potency [1]
active: Potency [2] 259 nM and 372 nM | Potency [3] 731 nM and 833 nM | Potency [4] 8.33 µM | Potency [5] 3.32 µM | Potency [7] 16.6 µM | Potency [9] 4.69 µM | Potency [10] 2.64 µM | Potency [11] 25.1 µM | Potency [12] 6.31 µM

CNNCc1ccc(C(=O)NC(C)C)cc1
inactive: Potency [1] | Potency [2] | Potency [3] | Potency [4] | Potency [13] | Potency [6] | activity (max response) [11] 0.571% and -4.58% | Potency [12]

COC[C@H](NC(=O)c1cnc(C)s1)C(=O)N[C@@H](COC)C(=O)N[C@@H](Cc1ccccc1)C(=O)[C@@]1(C)CO1
inactive: Potency [1]
active: Potency [2] 0.0661 µM | Potency [3] 0.0833 µM | Potency [4] 0.469 µM | Potency [13] 0.469 µM | Potency [5] 0.332 µM | Potency [7] 0.235 µM | Potency [10] 0.0833 µM | Potency [14] 0.0833 µM | Potency [11] 0.316 µM | Potency [12] 0.282 µM

CC(=O)N(O)CCCCCNC(=O)CCC(=O)N(O)CCCCCNC(=O)CCC(=O)N(O)CCCCCN
active: Potency [2] 6.61 µM | Potency [3] 5.9 µM | Potency [4] 0.0186 µM | Potency [13] 0.0831 µM | Potency [6] 0.0047 µM | Potency [7] 0.0741 µM | Potency [8] 0.0588 µM | Potency [11] 28.2 µM
inactive: Potency [1] | Potency [12]

CCc1c(O)cc(O)c(C(=O)c2ccc(OCCN3CCOCC3)c(OC)c2)c1CC(=O)N(CCOC)CCOC
active: Potency [2] 0.132 µM | Potency [3] 0.235 µM | Potency [4] 2.96 µM | Potency [13] 3.32 µM | Potency [5] 2.35 µM | Potency [10] 2.96 µM | Potency [14] 2.64 µM
inactive: Potency [1] | activity (max response) [11] -6.69% | Potency [12]

COc1cc(Nc2c(C#N)cnc3cc(OCCCN4CCN(C)CC4)c(OC)cc23)c(Cl)cc1Cl
active: Potency [1] 15.5 µM | Potency [2] 944 nM and 1.3 µM and 1.18 µM | Potency [3] 944 nM and 1.16 µM and 590 nM | Potency [4] 7.43 µM | Potency [13] 8.33 µM | Potency [5] 3.72 µM | Potency [7] 5.26 µM | Potency [8] 4.69 µM | Potency [9] 1.66 µM | Potency [10] 1.87 µM | Potency [14] 2.35 µM | Potency [11] 4.61 µM and 2 µM

C=CC(=O)Nc1cc2c(Nc3ccc(F)c(Cl)c3)ncnc2cc1OCCCN1CCOCC1
inactive: Potency [1] | Potency [4] | Potency [7]
active: Potency [2] 596 nM and 742 nM | Potency [3] 944 nM and 742 nM | Potency [13] 2.96 µM | Potency [5] 3.32 µM | Potency [8] 5.26 µM

CC(C)CC(=O)Nc1n[nH]c2c1CN(C(=O)C1CCN(C)CC1)C2(C)C
inactive: Potency [1]
active: Potency [2] 206 nM and 417 nM | Potency [3] 259 nM and 468 nM | Potency [4] 3.72 µM | Potency [13] 5.9 µM | Potency [5] 6.62 µM | Potency [7] 4.69 µM | Potency [8] 4.18 µM | Potency [9] 2.64 µM | Potency [10] 1.05 µM | Potency [14] 4.69 µM | Potency [11] 3.98 µM

COc1ccc2c(OCc3nnc4ccc(-c5ccccc5)nn34)ccnc2c1
active: Potency [10] 11.8 µM | Potency [14] 18.7 µM
inactive: Potency [1] | Potency [2] | Potency [3] | Potency [13] | Potency [7] | Potency [8]

Oc1c(Cl)cc(Cl)c2cccnc12
inactive: Potency [1] | Potency [4] | Potency [5]
active: Potency [2] 5.25 µM | Potency [3] 8.33 µM | Potency [9] 16.6 µM | Potency [10] 18.7 µM | Potency [14] 18.7 µM | Potency [11] 3.55 µM

Cn1c(NCCN(CCO)CCCc2ccc([N+](=O)[O-])cc2)cc(=O)n(C)c1=O
inactive: Potency [1] | Potency [2] | Potency [3] | Potency [4] | activity (max response) [11] 5.91% and 4.46% | Potency [12]

CCN1CCCC1CNC(=O)c1cc(S(=O)(=O)CC)c(N)cc1OC (configuration not stated)
inactive: Potency [1] | Potency [2] | Potency [3] | Potency [13] | Potency [6] | Potency [7] | Potency [9] | Potency [10] | Potency [14] | activity (max response) [11] 7.57% and -4.85% | Potency [12]

COc1cnc(NS(=O)(=O)c2ccc(N)cc2)nc1
active: Potency [2] 0.0012 µM
inactive: Potency [1] | Potency [3] | Potency [9] | Potency [10] | Potency [14] | activity (max response) [11] 10.3%

CNc1nc(Nc2cnn([C@H]3CCN(C4COC4)C[C@@H]3F)c2Cl)ncc1C(F)(F)F
inactive: Potency [1] | activity (max response) [11] -2.31% | Potency [12]
active: Potency [2] 1.3 µM | Potency [3] 1.86 µM | Potency [4] 1.66 µM | Potency [14] 2.34 µM

C[C@@H](N)c1ccc(C(=O)Nc2ccnc3[nH]ccc23)cc1
active: Potency [2] 4.17 µM | Potency [3] 10.3 µM | Potency [13] 18.7 µM | Potency [11] 25.1 µM
inactive: Potency [1] | Potency [7]
